SNCA viab count: GF-AFC viability counterscreen for inhibitors of alpha-synuclein gene (SNCA) expression | HEK-293-SNCA-luc viability, GF-AFC fluorescence, 24 h | Potency, µM (series often up to 57.1 µM), for the others: at the highest dose activity change, negative = cytotoxicity, usual class: cytotoxic | 0.12% of 150,000 active | AID 1671193, 2021;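 also: potency is read from the fitted curve at half-maximal effect; 0% = DMSO-treated cells and -100% = medium-only wells without cells; nearly all actives have a fitted effect of over 30% in size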
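HEK-293-SNCA-luc cells (1500/well) plated 24 h, then exposed 24 h to a dilution series; GF-AFC added 30 min at 37C, fluorescence 405/540 nm; normalised to medium-only and DMSO wells, Hill fit.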
IP6K1 inh: Primary qHTS assay for small molecule inhibitors of Inositol hexaphosphate kinase 1 (IP6K1); activity change, % (series mostly up to about 58 µM); IP6K1 kinase, ADP-Glo luminescence, 2 h; active compounds read low; 0.81% of 140,000 active; Inositol hexakisphosphate kinase 1 (Homo sapiens), Q92551; in the data active = activity change below about -25%; also: % is scaled to controls: 0 for no effect and ±100 for the full control effect
Target sequence (Q92551 whole entry, looked up): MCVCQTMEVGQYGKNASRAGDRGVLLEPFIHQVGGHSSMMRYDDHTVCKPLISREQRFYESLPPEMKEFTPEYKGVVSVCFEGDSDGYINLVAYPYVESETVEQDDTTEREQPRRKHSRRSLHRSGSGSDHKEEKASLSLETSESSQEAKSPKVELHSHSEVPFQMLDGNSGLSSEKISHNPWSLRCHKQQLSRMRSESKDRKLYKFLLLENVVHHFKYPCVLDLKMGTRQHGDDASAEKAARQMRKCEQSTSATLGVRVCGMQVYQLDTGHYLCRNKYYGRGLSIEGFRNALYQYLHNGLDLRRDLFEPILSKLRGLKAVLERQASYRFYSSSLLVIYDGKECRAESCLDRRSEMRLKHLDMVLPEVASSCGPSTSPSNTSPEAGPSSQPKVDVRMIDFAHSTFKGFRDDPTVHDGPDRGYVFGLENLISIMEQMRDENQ
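ADP-Glo luminescence measures ADP made by human IP6K1 during a 2 h RT reaction with ATP/IP6 (mix at 1.3 mM/130 uM); top library doses 57.5 and 19.1 uM final.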
SNCA expr inh: Primary qHTS assay for inhibitors of alpha-synuclein gene (SNCA) expression; HEK-293 SNCA-luciferase knock-in, luminescence, 24 h; Potency, µM (series often up to 57.2 µM), without a hit: top-dose activity change, negative = inhibition, hits mostly inhibitors; 0.17% of 140,000 active; AID 1671194, 2021;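 also: potency is read from the fitted curve at half-maximal effect; plate controls were DMSO cells for no effect and cell-free wells for full effect; nearly all actives have a fitted effect of over 45% in size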
KDM5B inh: Primary screen for KDM5B Histone Demethylases FDH-coupled qHTS | 2.6% of 220,000 active | Potency, µM (top dose mostly 57.7 µM), most hits filed as inhibitors | Lysine-specific demethylase 5B (Homo sapiens), Q9UGL1 | KDM5B demethylase, FDH-coupled NADH fluorescence (FDH is formaldehyde dehydrogenase); also: potency is read from the fitted curve at half-maximal effect; 0% is about no effect; nearly all actives have a fitted effect of over 70% in size
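Coupled FDH/NAD⁺ fluorescence readout. KDM5BΔAP 200 nM final; compound titration, 10 min RT preincubation; substrate mix 12.5 µM H3K4me3, 25 µM 2-OG, 50 µM Fe(II), 100 µM ascorbate, 0.25 mM NAD⁺, 0.25 U/mL FDH; ΔRFU over 30 min.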
The depositor's hits bear a star; [ ] = another dose, or the depositor's remark. Shown are actives, neighbours in structure and some others; about 2.8% of the full set was active somewhere. Unless noted, calls follow the shape of the dose curve; as a rule, active = well fitted curve in the direction sought with a large enough effect; inconclusive = small, poorly fitted or top-dose-only effect, or another doubt; inactive = no such curve, though single readings can be large; an effect the other way counts as inactive or inconclusive.

How did CCN(C(=O)c1cc2c(=O)oc3ccc(C)cc3c2s1)c1ccccc1F do in these assays?
SNCA viab count: 3%; IP6K1 inh: -4; SNCA expr inh: 6%; KDM5B inh: inactive

How did COc1ccc(-c2cc3c(=O)n(CCNC(=O)Cc4cccs4)ccn3n2)cc1 do in these assays?
SNCA viab count: -8%; IP6K1 inh: 4; SNCA expr inh: 5%; KDM5B inh: inconclusive

Results for Cc1cc2c(-c3ccccc3C)nc(-c3c(C)noc3C)cc2[nH]1 ?
SNCA viab count: -13%[87.6 µM]; IP6K1 inh: -1; SNCA expr inh: 0%[87.6 µM]; KDM5B inh: 32µM*

How did CS(=O)(=O)CC(O)c1cc2n(n1)CCN(c1cncc(C(N)=O)n1)C2 (configuration not stated) do in these assays?
SNCA viab count: 2%; IP6K1 inh: 11; SNCA expr inh: -9%; KDM5B inh: 25µM*

Results for CCc1noc(-c2ccn3c(CNC(=O)c4cc(C)ccc4C)nnc3c2)n1 ?
SNCA viab count: -11%; IP6K1 inh: -1; SNCA expr inh: 6%; KDM5B inh: 25µM*

Results for CNC(=O)c1cnn2c1CN(C(=O)c1ccccc1)CC2 ?
SNCA viab count: -3%[87.6 µM]; IP6K1 inh: 8; SNCA expr inh: -8%[87.6 µM]; KDM5B inh: inactive

What do the screens show for `COCCNC(=O)c1cn2ccnc(-c3ccc(C)cc3)c2n1`?
SNCA viab count: -21%; IP6K1 inh: 20; SNCA expr inh: 30%; KDM5B inh: inactive

What do the screens show for `O=C(NC1CC1)c1ccc2nnc(-c3ccc(C(F)(F)F)cc3)n2c1`?
SNCA viab count: 2%; IP6K1 inh: 13; SNCA expr inh: -11%; KDM5B inh: 56µM*

How did O=C1Nc2ccccc2CN(CC2CCCC2)C12CCNC2 (configuration not stated) do in these assays?
SNCA viab count: -12%; IP6K1 inh: -18; SNCA expr inh: 29%; KDM5B inh: 89µM*

Results for CCN(CC)Cc1cnc2c(C(=O)NC(C)c3ccc(O)cc3)cnn2c1 (configuration not stated) ?
SNCA viab count: -8%; IP6K1 inh: -13; SNCA expr inh: -5%; KDM5B inh: inactive

How did COc1ccc(-c2ccc3nnc(CNC(=O)COc4cccc(C)c4)n3n2)cc1 do in these assays?
SNCA viab count: -2%; IP6K1 inh: 7; SNCA expr inh: 14%; KDM5B inh: 25µM*

Results for O=C(CNC(=O)c1ccccc1)NCc1nnc2ccc(-c3ccccc3)nn12 ?
SNCA viab count: -4%; IP6K1 inh: 4; SNCA expr inh: -13%; KDM5B inh: 32µM*

What do the screens show for `COc1ccc(NC(=O)CSc2ncc(-c3ccc(F)cc3)o2)cc1`?
KDM5B inh: inactive

How did N#Cc1ccc(C(=O)N2CCC3(CC2)CN(c2ncccn2)CC3CO)cc1 (configuration not stated) do in these assays?
SNCA viab count: -6%; IP6K1 inh: 21; SNCA expr inh: 10%; KDM5B inh: 22µM*

What do the screens show for `COc1ccc(-c2noc(-c3nnn4c3COC(c3ccc(F)cc3)C4)n2)cc1OC` (configuration not stated)?
SNCA viab count: 1%; IP6K1 inh: -14; SNCA expr inh: -3%; KDM5B inh: 22µM*

What do the screens show for `Cc1ccnc(CC(C)N(C)C(=O)c2cc(-c3cnn(C)c3)nc3ccccc23)c1` (configuration not stated)?
SNCA viab count: 1%; IP6K1 inh: 34; SNCA expr inh: -2%; KDM5B inh: 22µM*

Results for Cc1nnn2c(C(=O)Nc3ccc(Cl)nc3)cccc12 ?
SNCA viab count: 7%[87.6 µM]; IP6K1 inh: 9; SNCA expr inh: 6%[87.6 µM]; KDM5B inh: inconclusive

What do the screens show for `O=C1CC2(CCN(C(=O)c3ccccc3F)CC2)Oc2ccccc21`?
SNCA viab count: -3%; IP6K1 inh: 9; SNCA expr inh: 14%; KDM5B inh: 25µM*

How did O=C(c1ccccc1OCC1CCCN(C2CCCC2)C1)N1CCOCC1 (configuration not stated) do in these assays?
SNCA viab count: -12%; IP6K1 inh: -4; SNCA expr inh: -12%; KDM5B inh: inactive

Results for NC1=C(S(=O)(=O)c2ccccc2)C(c2ccccc2)C(S(=O)(=O)c2ccccc2)=c2s/c(=C/c3ccccc3)c(=O)n21 (configuration not stated) ?
KDM5B inh: inactive

What do the screens show for `CC(=O)Nc1cccc(-c2cnc3[nH]cc(CC(=O)N4CCOCC4)c3c2)c1`?
SNCA viab count: 5%[87.6 µM]; IP6K1 inh: 5; SNCA expr inh: 42%[87.6 µM]; KDM5B inh: 32µM*

What do the screens show for `COC(=O)CC(NC(=O)Cc1ccccc1OC)c1cccs1` (configuration not stated)?
KDM5B inh: inactive

What do the screens show for `CCN(CC)C(=O)C[C@@H]1CCNC[C@@H]1Cc1cc(-c2ccc(OC)cc2)on1`?
SNCA viab count: 4%[87.6 µM]; IP6K1 inh: 3; SNCA expr inh: inconclusive; KDM5B inh: inactive

What do the screens show for `CC(C)Nc1ncnc2c1CN(C1CCCNC1)C(=O)CN2C` (configuration not stated)?
SNCA viab count: 5%; IP6K1 inh: -2; SNCA expr inh: 3%; KDM5B inh: 63µM*

Results for COc1cccc(-c2ccc3c(N)c(C(=O)Nc4cc(F)ccc4F)sc3n2)c1 ?
SNCA viab count: inconclusive; IP6K1 inh: 18; SNCA expr inh: 106%; KDM5B inh: inactive

What do the screens show for `Cc1c(Cl)cccc1NC(=O)NCc1c(-n2cccc2)sc2c1CCCC2`?
SNCA viab count: -12%; IP6K1 inh: 1; SNCA expr inh: -1%; KDM5B inh: inactive

How did O=C(Nc1ccc2cn[nH]c2c1)c1ccc2c(c1)OCCN(c1ccccc1)C2 do in these assays?
SNCA viab count: inconclusive; IP6K1 inh: 6; SNCA expr inh: 8%[87.6 µM]; KDM5B inh: 32µM*

Results for CCCc1ccccc1OCC(=O)c1ccc2c(c1)N(CC(=O)NCC1CC1)C(=O)CO2 ?
SNCA viab count: -15%; IP6K1 inh: 5; SNCA expr inh: -12%; KDM5B inh: inactive

What do the screens show for `COc1ccc(-c2ccnc3nc(CC(C)C)nn23)cc1OC`?
SNCA viab count: -1%; IP6K1 inh: 2; SNCA expr inh: 27%; KDM5B inh: 28µM*

Results for O=C(NCC1CC1)c1cc2n(n1)CC(c1ccc3c(c1)OCO3)OC2 (configuration not stated) ?
SNCA viab count: -4%; IP6K1 inh: 11; SNCA expr inh: 1%; KDM5B inh: inactive

Source: PubChem (National Center for Advancing Translational Sciences (NCATS))
